# Reference: PubChem BioAssay (NCI)
# Compounds without any hit were thinned out: in the full panel of roughly 83,000, 20% have a hit.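 Activity criterion: percent growth below 10, measured after cells in 96-well plates were exposed to a single compound concentration for 48 hours.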 Active and inactive are the calls of the source.
# System: MDA-MB-468 breast
# Assay: NCI-60 one-dose screen, 48 h (100 = growth as untreated, 0 = no growth, -100 = all killed)
# Settings: 10 µM unless noted
row,Structure (SMILES),growth
1,Nc1ccc(C(=O)Nc2cccc(C(=O)Nc3ccc4c(O)c(N=Nc5ccc(N=Nc6ccc(S(=O)(=O)O)cc6)cc5)c(S(=O)(=O)O)cc4c3)c2)cc1,100% (inactive)
2,CCCCOc1ccc(NC(=O)Nc2nnc(C)s2)cc1,103% (inactive)
3,COc1c(C2CC(=O)Nc3c2c(C)nn3-c2nc3ccccc3[nH]2)cc2c(c1OC)OCO2 (stereo not given),29.6% (inactive)
4,C=C1C(=O)O[C@H]2[C@H]1CC/C(COC(=O)NCc1cn(C)c3ccccc13)=C\CC[C@@]1(C)O[C@@H]21,-38.4% (active)
5,CCOC(=O)c1ccc(NCCC(=O)O)cc1,95.5% (inactive)
6,N#Cc1c(N2CCOCC2)nc2sc3cc(Cl)ccc3n2c1=N,15.8% (inactive)
7,COc1ccc(C2CCCCC2=O)cc1 (stereo not given),109% (inactive)
8,CCCCC/C=C/CCC(=O)N[C@H]1[C@H](Oc2c3cc4cc2Oc2ccc(cc2Cl)[C@@H](O[C@@H]2O[C@H](CO)[C@@H](O)[C@H](O)[C@H]2NC(C)=O)[C@@H]2NC(=O)[C@H](NC(=O)[C@@H]4NC(=O)[C@H]4NC(=O)[C@@H](Cc5ccc(c(Cl)c5)O3)NC(=O)[C@@H](N)c3ccc(O)c(c3)Oc3cc(O)cc4c3)c3ccc(O)c(c3)-c3c(O[C@H]4O[C@H](CO)[C@@H](O)[C@H](O)[C@@H]4O)cc(O)cc3[C@H](C(=O)O)NC2=O)O[C@H](CO)[C@H](O)[C@@H]1O,110% (inactive)
9,O=C(Nc1ccc(-n2cc(-c3ccncc3)c(-c3ccc(O)c(Cl)c3)n2)cc1)Nc1cccc(Cl)c1Cl,43.5% (inactive)
10,COc1cc(C2C(C#N)=C(c3c[nH]c4ccccc34)Nc3nc(N)[nH]c(=O)c32)cc(OC)c1OC (stereo not given),13.2% (inactive)
11,CCc1nc2cc(/C=C/C(=O)NO)ccc2c(=O)n1CCc1ccc(OC)cc1,14.1% (inactive)
12,CC1=CCc2ccccc21,115% (inactive)
13,COc1ccc(-c2nc(SCC(=O)Nc3ccc(C(=O)/C=C/c4ccc(Cl)cc4)cc3)[nH]c(=O)c2C#N)cc1,39.4% (inactive)
14,COc1c(B(O)O)cccc1-c1nc2ccc3n[nH]c(F)c3c2c2c1CCCC2,71.9% (inactive)
15,Cc1cc(C)c(NC(=O)c2sc3nc4c(cc3c2N)C(=O)CCC4)c(C)c1,-27.2% (active)
16,CCc1c(Nc2ccc(C)cc2)[nH]c(N)nc1=S,97.3% (inactive)
17,COc1cc(-c2cc3ncccc3c3nc(OCCN(C)C)c4cccnc4c23)cc(OC)c1OC,-6.09% (active)
18,CN1C(=O)N(C)C2NC(N/N=C/c3ccccc3)=NC21 (stereo not given),95.9% (inactive)
19,COc1cc(C(=O)/C=C/c2sc(Cl)nc2Cl)cc(OC)c1OC,-50.9% (active)
20,CC/C(=C(\c1ccc(Cl)cc1)c1ccc(OCCN2CCCCC2)cc1)c1ccc(O)cc1,22.4% (inactive)
21,Nc1nccc2c1ccn2-c1ccc(NC(=O)Nc2cccc(C(F)(F)F)c2)cc1,72.8% (inactive)
22,O=[N+]([O-])c1ccc(OCCCOc2ccccc2)cc1,104% (inactive)
23,O=C(/C(Br)=C/c1ccccc1)c1ccccc1,-31.9% (active)
24,N#Cc1cccc(CN2CCc3ncn(Cc4ccc(Cl)cc4)c(=O)c3C2)c1,-21.8% (active)
25,Cc1c(-c2ccccc2)[nH]c2ccccc12,88.1% (inactive)
